Measured values published in PubChem BioAssay AID624169 (The Scripps Research Institute Molecular Screening Center, 2012).
Hit rate of the full screen: of about 360,000 compounds, about 2,400 (0.67%) were called active. What follows is part of a selection rich in actives, with near analogues and random picks from the rest. Values without a mark were called inactive.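 How the source made its calls: active means activation above a run cutoff, the mean activation of all tested compounds plus 3 SD (cut at about 14% in these data); inactive means the rest.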

Each molecule was assayed against 5-hydroxytryptamine receptor 2A (Mus musculus) (UniProt P35363) (assay: activation of mouse 5-HT2A receptor – cell-based, luminescence, primary screen (AID 624169;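 further: 0% = plate median of compound wells and 100% = 30 µM serotonin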)). Conditions: CHO-K1 mHTR2A beta-arrestin complementation, at 7.6 µM, stronger effect = higher value, percent of 30 µM serotonin response.
5-hydroxytryptamine receptor 2A (Mus musculus), sequence (P35363 whole entry, looked up): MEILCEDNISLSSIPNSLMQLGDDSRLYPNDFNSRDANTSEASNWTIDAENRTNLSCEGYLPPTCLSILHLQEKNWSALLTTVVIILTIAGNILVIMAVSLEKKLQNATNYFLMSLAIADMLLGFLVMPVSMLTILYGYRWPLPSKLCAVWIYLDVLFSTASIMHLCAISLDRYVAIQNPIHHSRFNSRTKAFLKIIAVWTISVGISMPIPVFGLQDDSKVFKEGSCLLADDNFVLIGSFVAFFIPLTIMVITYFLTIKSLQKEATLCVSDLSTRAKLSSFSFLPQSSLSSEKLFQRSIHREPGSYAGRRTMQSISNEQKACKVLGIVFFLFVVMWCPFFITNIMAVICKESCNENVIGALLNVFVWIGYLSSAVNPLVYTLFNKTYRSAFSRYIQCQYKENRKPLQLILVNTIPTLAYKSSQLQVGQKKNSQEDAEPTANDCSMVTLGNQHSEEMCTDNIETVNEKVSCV

Structure (SMILES) | activation
COC(=O)c1cc(N2CCNCC2)nc2ccccc12 | 54.9% (active)
O=C(O)CN(Cc1ccco1)S(=O)(=O)c1ccc(F)cc1 | -0.4%
O=C(CSc1nnc(Nc2ccccc2F)s1)NC1CCCC1 | -5.06%
N/C(=N\S(=O)(=O)c1cc(C(F)(F)F)cc(C(F)(F)F)c1)c1cccs1 | 31.8% (active)
N#CCSc1nn(-c2ccc(F)cc2)c(=S)s1 | 15.4% (active)
O=C(NCc1ccccc1Cl)C1CCN(S(=O)(=O)c2cccc3nonc23)CC1 | 0.64%
CC1C(C)N(C(=O)CCl)c2ccccc2N1C(=O)CCl (stereo not drawn) | -1.04%
CC(=O)OC(C(=O)NCCc1ccccc1)c1cccnc1 (stereo not drawn) | 3.53%
CCOCCOC(=O)C1=C(C)N(C)C(=O)NC1c1ccccc1F (stereo not drawn) | 1.37%
CC(C)NS(=O)(=O)c1ccc(CCC(=O)N2CCOCC2)cc1 | -3.51%
CC1(Cc2cccc(C#N)c2)C(=O)Nc2ccc(-c3cccc(C(F)(F)F)c3)cc21 (stereo not drawn) | 16.7% (active)
CC(C)c1csc(CN2CCC(CO)(Cc3ccccc3)CC2)n1 | -5.03%
O=c1oc(-c2ccco2)nc2sc3c(c12)CCCCC3 | -3.64%
COc1ccc(C(=O)c2c(C)oc3cc([N+](=O)[O-])c(O)c([N+](=O)[O-])c23)cc1 | -5.67%
CC[C@@H](C)[C@H](NC(=O)CCc1c(C)c2cc3c4c(oc3c(C)c2oc1=O)CCCC4)C(=O)O | 6.8%
CN(N)c1nc(N2CCCC2)nc(N2CCCC2)n1 | 3.15%
CC(=O)Nc1ccc(S(=O)(=O)N2CCC(N(C)CCC(C)C)CC2)cc1 | 6.97%
COc1ccc2[nH]cc(CCN3C(=O)c4ccc(C(=O)O)cc4C3=O)c2c1 | 19.3% (active)
O=C(CCC(=O)N1CCN(S(=O)(=O)c2ccc(Cl)cc2)CC1)NCc1cccc(C(F)(F)F)c1 | -0.98%
COCCCN1C(=O)c2ccc(C(=O)OCC(=O)NCc3ccccc3OC)cc2C1=O | -1.38%
COc1cccc(C(=O)n2ccc(-c3cccs3)n2)c1 | 2.87%
CCCCN1C[C@H](c2ccc(Br)cc2)[C@@H](CC(=O)Nc2ccc(Br)cc2)C1=O | 5.11%

Structure (SMILES) | activation
O=C(COC(=O)c1ccc(S(=O)(=O)N2CCc3ccccc3C2)cc1)NC(=O)NCc1ccco1 | -5.24%
Cc1cc(C)cc(NC(=O)COc2coc(CN3CCN(c4ccccc4)CC3)cc2=O)c1 | 6.93%
COC(=O)[C@]12CCCCC=C1N(CCC1=CCCCC1)C(=O)[C@H](CC(=O)NCC1CCCCC1)C2 | 19.2% (active)
Cc1ccccc1CN1CCC(C(=O)Nc2ccc(Oc3cccnc3)cc2)CC1 | -1.91%
O=C(O)C1CC=CCC1C(=O)NCCc1ccccc1 (stereo not drawn) | 7.31%
COc1ccc(CN2CCN(C(=O)CCC(=O)Nc3nnc(C(C)C)s3)CC2)cc1F | 10.4%
O=C(NCCCN1CCN(c2ccccc2F)CC1)C1CCC(=O)N1C1CCCCC1 (stereo not drawn) | 16.5% (active)
CC(C)CNC(=S)NNC(=O)c1ccccc1OC(F)F | 1.02%
O=C(NCc1ccccc1Cl)C1CCN(S(=O)(=O)N2CCOCC2)CC1 | 2.15%
Cc1ccc2[nH]cc(CCCN3C(=O)c4ccccc4C3=O)c2c1 | -2.51%
CCOc1cc(C(=O)OCC(=O)Nc2cccc(C)c2)ccc1OCC(=O)N1CCOCC1 | -2.12%
O=C(NC(c1ccc(Cl)cc1)c1cnccn1)C1CCN(Cc2ccc(Cl)cc2)CC1 (stereo not drawn) | -6.28%
O=C(c1ccco1)N1CCN(C(=O)c2ccc(COc3ccc(F)cc3)o2)CC1 | 2.33%
COc1ccc(N2CC(C(=O)NCCN3C(=O)S/C(=C\c4cccnc4)C3=O)CC2=O)c(OC)c1 (stereo not drawn) | 18.4% (active)
O=C(NNS(=O)(=O)c1ccccc1C(F)(F)F)c1cc2ncc(C(F)(F)F)cc2s1 | 2.01%
CCOC(=O)/C=c1\s/c(=C\c2ccccc2OC)c(=O)n1CC(=O)N1CCOCC1 | 15.6% (active)
CCOC(=O)N1CCC(Nc2c(NCCCN3CCN(c4ccc(OC)cc4)CC3)c(=O)c2=O)CC1 | 4.04%
COCc1cc(=O)oc2cc(NS(=O)(=O)c3ccc(C)cc3)ccc12 | 6.31%
C[C@@H]1C(c2ccc(F)cc2)=NN(c2ccc(Br)cc2)[C@H]1C(=O)N1CCOC1=O | -5.98%
CN1C(=O)c2ccc(NC(=O)c3c(F)c(F)c(F)c(F)c3F)cc2C1=O | 5.38%
O=c1[nH]nc(Cc2ccccn2)c2ccccc12 | 2.3%
O=C(CN1C(=O)NC2(CCCCCC2)C1=O)Nc1ccc([N+](=O)[O-])cc1 | -2.54%

Structure (SMILES) | activation
CCOC(=O)c1sc(NC(=O)CSc2n[nH]c(CC)n2)nc1C | -3.89%
COc1cc2ccc(C(C)=O)c(O)c2cc1OC | -4.06%
CCCNC(=O)C1(C)CCN1C(=O)C1(c2ccccc2)CC1 (stereo not drawn) | -0.58%
Cc1cc(C(=O)OC(C)C(=O)NC2CCCCC2C)c(C)o1 (stereo not drawn) | 5.88%
C[C@@H]1CN([C@@H](C)CO)C(=O)c2cc(Br)cnc2O[C@H]1CN(C)Cc1ccc(-c2ccccc2)cc1 | -1.74%
CCCCn1c(SCC(=O)N2CCCC2=O)nc2cc(S(N)(=O)=O)ccc21 | 0%
C/C(=N\NC(=S)NC1CCCCC1)c1ccc(C)o1 | 21.6% (active)
CCc1ccc(OCC(=O)N(Cc2ccccc2)C2CCS(=O)(=O)C2)cc1 (stereo not drawn) | -6.02%
O=C(CNCc1cccs1)Nc1cc(S(=O)(=O)N2CCCC2)ccc1Cl | 17.4% (active)
CCOc1cc(CN2CCCC(CO)(Cc3ccc(F)cc3F)C2)ccc1OC (stereo not drawn) | -5.38%
O=C(CSc1nn(-c2ccc(F)cc2)c(=S)s1)NC1CCS(=O)(=O)C1 (stereo not drawn) | -0.71%
O=C(Nc1nnc([C@H]2C[C@H](O)[C@@H](CO)O2)s1)c1cccc(Cl)c1 | 5.77%
COc1cccc(NC(=O)CSc2nnc(-c3cccnc3)o2)c1 | 14.9% (active)
Cc1ccccc1CSCC(=O)NC(=O)NC(C)(C)C | 19.9% (active)
CC(C)COP(=O)(c1ccc(N(C)C)cc1)C(Nc1ccccc1)c1cccnc1 (stereo not drawn) | -1.14%
Cc1cc(OCCN2CCCC2)cc(C(C)C)c1 | -5.99%
Cc1ccc(NS(=O)(=O)c2cccs2)cc1S(=O)(=O)N1CCCCCC1 | -1.7%
N=C1c2ccccc2-c2ccccc21 | 3.53%
COC(=O)[C@@]1(Cc2ccc(F)cc2)[C@H]2c3cc(C(=O)N4CCCC4)n(C[C@H](O)CO)c3C[C@H]2CN1C(=O)c1ccccc1 | 3.75%
Cc1c(C(=O)NCC2CC2)sc(=O)n1Cc1cccc(F)c1 | 15% (active)
O=C(c1cccs1)N1CCN(Cc2ccc3c(c2)OCO3)CC1 | 25.9% (active)
CCCOc1ccc(CNC(=O)C2CCN(c3nn4c(=O)cc(C)nc4s3)CC2)cc1 | 11%

Structure (SMILES) | activation
Cc1cc([N+](=O)[O-])ccc1NC1CCCC1 | 15.6% (active)
COc1ccccc1CNC(=O)[C@@H]1CCCN1C(=O)[C@@H]1Cc2ccccc2CN1C(=O)OC(C)(C)C | -8.22%
COc1ccccc1C(c1nnnn1CC1CCCO1)N1CCN(c2ccccc2)CC1 (stereo not drawn) | -1.76%
CCC/C=C(\CCC)C(NC(=O)Cc1ccccc1)c1ccc(C(=O)OC)cc1 (stereo not drawn) | -7.9%
O=C(Oc1ccc2c(c1)CCC2)N1CCOCC1 | -4.84%
Cc1oc2nc(SCC(=O)NCc3cccnc3)nc(N)c2c1C | 0.74%
Cc1ccc(S(=O)(=O)N2CCN(c3ncnc4ccccc34)CC2)cc1 | 16.6% (active)
Cc1ccc(Cc2c(C)nc3nc(SCC(=O)NCCN4CCOCC4)nn3c2C)cc1 | -7.66%
CCOC(=O)N1CCN(C(=O)CN(C2CCCCC2)S(C)(=O)=O)CC1 | 7.43%
O=C(c1ccc(NS(=O)(=O)c2ccc3[nH]c(=O)[nH]c3c2)cc1)N1CCCCC1 | 2.95%
O=C(COc1ccc2c(c1)CCC2)N1CCN(c2ccc(F)cc2)CC1 | -4.42%
COc1nc(NC2CCCCC2)nc(N2CCCCCC2)n1 | -0.64%
CCCCOCCCNC(=O)C[C@@H]1C[C@@]2(C(=O)OC)CCCCC=C2N(CCC2=CCCCC2)C1=O | -1.53%
CC1CCCC(NC(=O)c2cc(-c3ccncc3)nc3ccccc23)C1C (stereo not drawn) | -0.93%
Cc1nn(C)cc1S(=O)(=O)N1CCN(c2ccc(F)cc2)CC1 | -4.86%
Cc1ccc(CN2CCN(/N=C/c3ccco3)CC2)c(C)c1 | -2.05%
O=C(OCc1nnc(-c2ccccc2)o1)c1ccc2c(c1)C(=O)N(CCc1ccccc1)C2=O | 1.62%
Cc1csc2ncc(C(=O)N(Cc3ccccc3)c3ccccn3)c(=O)n12 | 0.53%
CC(=O)NS(=O)(=O)c1ccc(NC(=O)C2C3C=CC(C3)C2C(=O)O)cc1 (stereo not drawn) | 2.61%
CC1CC(=S)Nc2ccccc2N1Cc1ccccc1 (stereo not drawn) | -4.32%
CCOC(=O)c1ccc(NC(=O)CCn2c(=O)oc3ccccc32)cc1 | -5.94%
CC(=O)c1cc(CN2CCC(n3nccc3NC(=O)c3ccccc3Cl)CC2)cs1 | 1.51%
